Our source for the outcome and AC50 values is PubChem BioAssay (EPA / NIEHS).

The source holds several records for some structures; these can differ, active in one and inactive in another. Activity calls are given as the source filed them. The calls were made as follows: active = hit-call score of the fitted dose curve at least 0.9, where 1 is the maximum; inactive = score below 0.9.

This assay is described as follows: ATG_SREBP_CIS: Attagene CIS-FACTORIAL HepG2 Assay for human Sterol Regulatory Element Binding (SREBP) (AID 2282962). Conditions: HepG2 Attagene cis-factorial SREBP reporter, mRNA; actives raise or lower the signal. The procedure: ATG_CIS is a cell-based, multiplexed-readout assay that uses HepG2, a human liver cell line, with measurements taken at 24 hours after chemical dosing in a 24-well plate.ATG_SREBP_CIS is one of 52 assay component(s) measured or calculated from the ATG_CIS assay. It is designed to make measurements of mRNA induction, a form of inducible reporter, as detected with fluorescence intensity signals by Reverse transcription polymerase chain reaction (RT-PCR) and Capillary electrophoresis technology.Data from the assay component ATG_SREBP_CIS was analyzed into 1 assay endpoint. This assay endpoint, ATG_SREBP_CIS, was analyzed with bidirectional fitting relative to DMSO as the negative control and baseline of activity. Using a type of inducible reporter, measures of mRNA for gain or loss-of-signal activity can be used to understand the reporter gene at the transcription factor-level as they relate to the gene SREBF1. Furthermore, this assay endpoint can be referred to as a primary readout, because this assay has produced multiple assay endpoints where this one serves a reporter gene function. To generalize the intended target to other relatable targets, this assay endpoint is annotated to the dna binding intended target family, where the subfamily is basic helix-loop-helix leucine zipper.
Human liver HepG2 cells are transiently transfected with multiple reporter transcription units (MRTUs) in 6-well plates using FuGene 6 reagent (Roche; 3 ml FuGene/1 mg DNA). The MRTU constructs are regulated by a cis-regulating element (promoter). […] A major difference between the CIS and TRANS system is that in CIS activities of endogenous TFs are measured, whereas the TRANS assay evaluates changes in activities of exogenous, chimeric NR-Gal4 proteins. […] At the end of 24 hour incubation, total RNA was isolated using TriZol reagent (Invitrogen). The isolated RNA is then reverse-transcribed using oligo(dT) primer and Mo-MLV reverse transcriptase (Invitrogen) with DNAse I (Ambion) treatment for 30 min. The one-tenth of the produced cDNA was amplified by PCR using Taq DNA polymerase (Invitrogen) and two reporter sequence-specific primers. The PCR products were fluorescently labeled by primer extension with 6-arboxyfluorescein (6-FAM) 5'-labeled reporter sequence-specific primer (2 min at 95 C, 20 s at 68 C and 10 min at 72 C) and these products were digested with 5U of HpaI (New England Biolabs) for 2h at 37 C. The fragments were purified using Qiaquick PCR columns (Qiagen), analyzed on an ABI 3130xL genetic analyzer (Applied Biosystems) with peak positions identified by using a set of X-rhodamine (ROX)-labeled MapMarker1000 molecular weight standards (BioVentures). The raw capillary electrophoresis data was processed using Attagraph software (Attagene).
In the case of `O=C(O)[C@H](O)[C@@H](O)C(=O)O`, the result was inactive.
For `Cc1nc(-c2ccccn2)ncc1C(=O)Nn1cc(C)c2cc(F)ccc21`, the compound was called inactive.
`Nc1ccn([C@@H]2O[C@H](CO)[C@@H](O)[C@@H]2O)c(=O)n1`: the result was inactive.
Consider `OCCC(F)(F)C(F)(F)C(F)(F)C(F)(F)F`, for which the result was inactive.
In the case of `FC(F)=C(F)C(F)(F)C(F)(F)C(F)(F)C(F)(F)C(F)(F)C(F)(F)F`, the compound was classed as inactive.
In the case of `NC(N)=O`, the compound was called inactive.
Consider `O=C(Cl)C(F)(F)C(F)(F)C(F)(F)C(=O)Cl`, for which the result was inactive.
Still for that read-out and setting: as for `NNC(=O)c1ccncc1`, the entry is “inactive”; as for `OCCOCCOCCO`, “inactive”.
For `CCCCC(CC)C(=O)OCCOCCOCCOC(=O)C(CC)CCCC` (stereo not given), the compound was called inactive.
Regarding `Cc1ncc([C@@H](CCCCCCc2ccc3c(n2)NCCC3)CC(=O)O)cn1`, the outcome was inactive.
The AC50 is the concentration giving half of the maximal activity seen. Regarding `C=CCc1cc(S(=O)(=O)c2ccc(O)c(CC=C)c2)ccc1O`, the half-maximal activity concentration (AC50) is 9.26 µM (active).
In the case of `O=C(O)c1cccc(C(=O)O)c1`, the outcome was inactive.
For the compound `O=S(=O)(O)CCC(F)(F)C(F)(F)C(F)(F)C(F)(F)C(F)(F)C(F)(F)F`, the compound was called inactive.
Consider `COCc1nnc(-c2ccc[n+]([O-])c2)n1-c1c(Cl)c(Cl)cc2[nH]c(=O)c(=O)[nH]c12`, for which the outcome was inactive.
Regarding `CC[C@H](C)C(=O)O[C@H]1C[C@H](O)C=C2C=C[C@H](C)[C@H](CC[C@@H](O)C[C@@H](O)CC(=O)O)[C@H]21`, the call was inactive.
Turning to `NCC(F)(F)C(F)(F)C(F)(F)C(F)(F)F`, the compound was classed as inactive.
Regarding `O=C(O)CO`, the call was inactive.
As to `NC(=O)NN=Cc1ccc([N+](=O)[O-])o1`, the result was inactive.
As for `CCc1cccc(CC)c1N`, the compound was classed as inactive.
Consider `CC(C)C(=O)Nc1ccc([N+](=O)[O-])c(C(F)(F)F)c1`, for which the compound was called inactive.
The same measure, in the same setting: as for `c1ccc2cc3ccccc3cc2c1`, the entry is “inactive”; as for `CCc1ccc(O)c(C(C)(C)C)c1`, “inactive”.
Same read-out and setting: as for `CCCCCCCCN(C)C`, the entry is “inactive”.
Still for that read-out and setting: as for `CCCCCOC(C)=O`, the entry is “inactive”; as for `CNC(C)=O`, “inactive”.
Regarding `CC(C)CC(C)O` (stereo not given), the outcome was inactive.
Turning to `CCn1nc(C)c2c1C(=O)NCC(c1ccc(O)cc1)=N2`, the half-maximal activity concentration (AC50) was 2.82 µM (active).
Still for that read-out and setting: to `Cc1nccn1-c1ccc(Sc2cccc(C3(C(N)=O)CCOCC3)c2)cc1` belongs 2.08 µM (active).
Consider `COc1cc2c(c(OC)c1OC)-c1ccc(OC)c(=O)cc1[C@@H](NC(C)=O)CC2`, for which the outcome was inactive.
Turning to `O=C(NO)C1(NS(=O)(=O)c2ccc(Oc3ccc(F)cc3)cc2)CCOCC1`, the AC50 was 31.2 µM (active).
As for `OCc1c[nH]c2ccccc12`, the compound was called inactive.
`COS(C)(=O)=O`: the compound was called inactive.
As to `S=P(N1CC1)(N1CC1)N1CC1`, the call was inactive and the AC50 was 157 µM (active).
On to `CCOC(N)=O`, for which the result was inactive.
With `c1ccc(C(O[C@@H]2CCCN(CCc3ccc4c(c3)OCO4)C2)c2ccccc2)cc1`, the AC50 is 10.7 µM (active).
For the compound `CCN(CC)C(=S)SSC(=S)N(CC)CC`, the AC50 was 157 µM (active).
For the compound `OCCNCCO`, the compound was classed as inactive.
Take `Cn1c(=O)c2[nH]cnc2n(C)c1=O`: the call was inactive.
